Results filed as inconclusive are left out. The source made the active and inactive calls. Unless noted, the call rests on the fitted dose curve; in most records, active means well fitted curve in the direction sought with a large enough effect; inconclusive means small, poorly fitted or top-dose-only effect, or another doubt; inactive means no such curve, though single readings can be large; an effect the other way counts as inactive or inconclusive.
Columns and labels:
[1] = A High-Content qHTS Against Drug Library for the Identification of Small Molecules that Inhibit DYT1 Early Onset Primary Dystonia-Associated Cell Pathology (AID 1645839; calls by dose curve; further: series mostly up to about 46 µM)
How it was run: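 Flp-In T-REx 293 cells with tetracycline-inducible EGFP-delE hTOR1A (WT EGFP-hTOR1A as reference), 800 cells/well; compound added with tetracycline, 48 h at 37 C. Fixed, permeabilized cells imaged; %pathology (punctate TorsinA) primary, cell count counterscreen.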

[2] = target: Cytochrome P450 2C9 (Homo sapiens) (UniProt P11712); experiment: Cytochrome P450 family 2 subfamily C member 9 (CYP2C9) small molecule antagonists: luciferase biochemical (cell-free) qHTS assay (AID 1645842; active means well fitted curve in the direction sought with a large enough effect in the repeat runs; an effect the other way counts as inactive or inconclusive; further: nearly all actives have a fitted effect of over 55% in size; further: potency means the concentration at half of the fitted maximal effect)
Sequence of Cytochrome P450 2C9 (Homo sapiens) (P11712 whole entry, looked up): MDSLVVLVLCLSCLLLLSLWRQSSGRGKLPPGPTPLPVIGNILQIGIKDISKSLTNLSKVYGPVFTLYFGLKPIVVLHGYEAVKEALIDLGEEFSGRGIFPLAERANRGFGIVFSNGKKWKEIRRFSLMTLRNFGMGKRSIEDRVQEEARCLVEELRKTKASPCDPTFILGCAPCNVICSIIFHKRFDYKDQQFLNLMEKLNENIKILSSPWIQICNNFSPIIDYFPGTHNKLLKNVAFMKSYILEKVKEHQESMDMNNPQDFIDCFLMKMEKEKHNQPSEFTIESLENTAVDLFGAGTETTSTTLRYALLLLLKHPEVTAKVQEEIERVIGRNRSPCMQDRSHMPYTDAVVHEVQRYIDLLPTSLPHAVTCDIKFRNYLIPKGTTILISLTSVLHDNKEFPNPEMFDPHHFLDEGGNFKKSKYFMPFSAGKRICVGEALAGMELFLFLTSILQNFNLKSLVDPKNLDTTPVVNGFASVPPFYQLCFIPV
How it was run: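 Luminescence, after 20 min with luciferin detection reagent, reflected CYP2C9 turnover during a 1 h NADPH-driven reaction at 37C. Enzyme-substrate mix contained 0.4% bovine serum albumin and was preincubated with compound 10 min at room temperature.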

[3] = Primary qHTS for inhibitors of nuclear receptor binding SET domain protein 2 (NSD2) in an isogenic RCH-ACV NSD2 p.E1099K mutant (9B) (AID 1645876); further: nearly all actives have a fitted effect of over 70% in size
[4] = Primary qHTS for inhibitors of nuclear receptor binding SET domain protein 2 (NSD2) in an RCH-ACV wild type WT cells (2C) (AID 1645877); further: nearly all actives have a fitted effect of over 70% in size; further: potency means the concentration at half of the fitted maximal effect
[5] = NCATS anti-infectives library activity on HEK293 viability as a counter-qHTS vs the C. elegans viability qHTS (AID 1745854);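 further: HEK293 cells exposed to compounds for 24 hr before the viability read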
How it was run: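 Compounds were acoustically plated (several concentrations, 1:5, final up to 41.7 uM), then 1500 HEK293 cells added per well and incubated 24 hr at 37C, 5% CO2. CellTiter-Glo was added and luminescence read after 10 min.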

[6] = target: Cytochrome P450 2D6 (Homo sapiens) (UniProt P10635); experiment: Cytochrome P450 family 2 subfamily D member 6 (CYP2D6) small molecule antagonists: luciferase biochemical (cell-free) qHTS assay (AID 1645840; active means well fitted curve in the direction sought with a large enough effect in the repeat runs; an effect the other way counts as inactive or inconclusive; further: nearly all actives have a fitted effect of over 55% in size; further: potency means the concentration at half of the fitted maximal effect)
Sequence of Cytochrome P450 2D6 (Homo sapiens) (P10635 whole entry, looked up): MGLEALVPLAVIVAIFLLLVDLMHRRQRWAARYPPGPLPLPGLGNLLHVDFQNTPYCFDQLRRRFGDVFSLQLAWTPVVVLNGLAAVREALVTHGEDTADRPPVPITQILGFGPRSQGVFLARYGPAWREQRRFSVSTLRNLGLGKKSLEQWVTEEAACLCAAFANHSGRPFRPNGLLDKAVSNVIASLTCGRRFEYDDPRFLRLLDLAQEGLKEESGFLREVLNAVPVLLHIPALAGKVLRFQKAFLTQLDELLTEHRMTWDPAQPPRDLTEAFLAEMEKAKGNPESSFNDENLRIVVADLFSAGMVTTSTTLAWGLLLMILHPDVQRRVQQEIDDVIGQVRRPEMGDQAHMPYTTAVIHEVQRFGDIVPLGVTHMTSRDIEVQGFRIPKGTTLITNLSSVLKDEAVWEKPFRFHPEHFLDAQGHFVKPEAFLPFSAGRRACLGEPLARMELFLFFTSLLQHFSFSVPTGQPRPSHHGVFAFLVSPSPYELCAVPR
How it was run: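 P450-Glo luminescent screen: recombinant CYP2D6 enzyme–proluciferin substrate mix preincubated with compound 10 min at room temperature, then NADPH regeneration added for 1 h at room temperature. Detection reagent added for 20 min; luciferin light read as relative luminescence units.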

[7] = Viability counterscreen for antagonist of constitutive androstane receptor (CAR) against the NCATS DSHEA and TCM libraries (AID 1794837);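 further: compound exposure lasted 24 h before viability reading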
How it was run: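 Viability was measured by CellTiter-Fluor fluorescence (405/540 nm, 1 hr) in HepG2-CYP2B6-hCAR cells. Cells were co-treated 24 hr with 48 uM CITCO (final), antagonist mode, and test substances.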

[8] = Viability counterscreen for agonist of constitutive androstane receptor (CAR) against the NCATS DSHEA and TCM libraries (AID 1794838);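 further: cells exposed to compound for 24 h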
How it was run: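 Cell viability, from CellTiter-Fluor fluorescence (405/540 nm), was scored after a 24 h, 37C exposure of HepG2 cells carrying CYP2B6 reporter and hCAR to test substances in presence of 0.75 uM PK11195.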

[9] = target: Nuclear receptor subfamily 1 group I member 3 (Homo sapiens) (UniProt Q14994); experiment: Primary qHTS for agonist of constitutive androstane receptor (CAR) against the NCATS DSHEA and TCM libraries (AID 1794839);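 further: HepG2 cells expressing human CAR with a CYP2B6 reporter plus PK11195 antagonist; luciferase reporter luminescence read with ONE-Glo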
Sequence of Nuclear receptor subfamily 1 group I member 3 (Homo sapiens) (Q14994 whole entry, looked up): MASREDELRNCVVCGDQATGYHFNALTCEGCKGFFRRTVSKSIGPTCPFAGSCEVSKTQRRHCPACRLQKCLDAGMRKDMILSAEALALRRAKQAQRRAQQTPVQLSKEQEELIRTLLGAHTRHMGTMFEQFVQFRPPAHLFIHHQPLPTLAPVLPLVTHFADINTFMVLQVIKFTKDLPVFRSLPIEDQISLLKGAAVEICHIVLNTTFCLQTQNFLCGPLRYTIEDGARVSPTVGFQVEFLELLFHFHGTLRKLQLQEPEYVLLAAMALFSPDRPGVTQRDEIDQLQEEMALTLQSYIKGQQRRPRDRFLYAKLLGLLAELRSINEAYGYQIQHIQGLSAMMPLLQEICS
How it was run: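 Agonist mode in presence of hCAR antagonist PK11195 (0.75 µM final): test substances, 24 h, 37 °C, on HepG2-CYP2B6-hCAR cells. Same-well readouts: fluorescence viability, then ONE-Glo luminescence; CITCO as reference agonist.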

[10] = target: Rap guanine nucleotide exchange factor 3 (Homo sapiens) (UniProt O95398); experiment: Confirmatory qHTS for antagonist of cAMP-regulated guanine nucleotide exchange factor 3 (EPAC1) (AID 1645880); further: nearly all actives have a fitted effect of over 55% in size
Sequence of Rap guanine nucleotide exchange factor 3 (Homo sapiens) (O95398 whole entry, looked up): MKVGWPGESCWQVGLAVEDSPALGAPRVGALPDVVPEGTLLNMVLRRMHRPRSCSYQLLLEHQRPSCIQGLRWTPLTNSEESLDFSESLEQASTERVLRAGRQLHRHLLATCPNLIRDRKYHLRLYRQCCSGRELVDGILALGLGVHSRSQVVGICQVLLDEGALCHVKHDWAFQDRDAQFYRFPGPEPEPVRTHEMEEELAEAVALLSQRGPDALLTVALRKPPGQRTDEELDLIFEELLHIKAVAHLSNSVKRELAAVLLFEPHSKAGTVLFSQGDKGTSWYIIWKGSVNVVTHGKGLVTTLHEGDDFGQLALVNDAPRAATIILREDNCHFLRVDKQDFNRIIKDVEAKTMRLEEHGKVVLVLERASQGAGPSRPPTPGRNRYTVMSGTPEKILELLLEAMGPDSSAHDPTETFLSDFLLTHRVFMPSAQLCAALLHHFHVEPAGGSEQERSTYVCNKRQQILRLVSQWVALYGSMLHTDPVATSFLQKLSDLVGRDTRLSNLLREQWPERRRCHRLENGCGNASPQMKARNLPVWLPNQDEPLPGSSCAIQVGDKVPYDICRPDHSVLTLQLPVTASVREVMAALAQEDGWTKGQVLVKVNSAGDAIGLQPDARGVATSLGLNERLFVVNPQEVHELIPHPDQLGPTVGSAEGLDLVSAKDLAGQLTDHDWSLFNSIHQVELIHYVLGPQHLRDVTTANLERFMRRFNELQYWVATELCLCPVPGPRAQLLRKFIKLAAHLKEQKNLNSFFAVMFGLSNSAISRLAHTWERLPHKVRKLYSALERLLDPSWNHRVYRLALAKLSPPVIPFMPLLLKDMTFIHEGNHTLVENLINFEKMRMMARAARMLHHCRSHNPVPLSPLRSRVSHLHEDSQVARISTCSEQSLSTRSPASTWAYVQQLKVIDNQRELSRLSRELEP
How it was run: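 Nucleotide exchange uses 100 nM EPAC1, 250 nM RAP1B-BODIPY-GDP and 50 uM GDP, with compounds in a concentration-titration series. After 5 min at room temperature, fluorescence (480 nm ex/540 nm em) is read every 5 min for 30 min. Data are normalized to control ATA and DMSO.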

[11] = target: Rap guanine nucleotide exchange factor 3 (Homo sapiens) (UniProt O95398); experiment: Confirmatory qHTS for agonist of cAMP-regulated guanine nucleotide exchange factor 3 (EPAC1) (AID 1645881);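 further: EPAC1 catalysed release of BODIPY-GDP from Rap1B seen as fluorescence loss; nearly all actives have a fitted effect of over 75% in size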
[12] = target: Rap guanine nucleotide exchange factor 4 (Homo sapiens) (UniProt Q8WZA2); experiment: Confirmatory qHTS for agonist of cAMP-regulated guanine nucleotide exchange factor 4 (EPAC2) (AID 1645884);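 further: nucleotide exchange releases bodipy-GDP from Rap1 and this lowers its fluorescence; nearly all actives have a fitted effect of over 65% in size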
Sequence of Rap guanine nucleotide exchange factor 4 (Homo sapiens) (Q8WZA2 whole entry, looked up): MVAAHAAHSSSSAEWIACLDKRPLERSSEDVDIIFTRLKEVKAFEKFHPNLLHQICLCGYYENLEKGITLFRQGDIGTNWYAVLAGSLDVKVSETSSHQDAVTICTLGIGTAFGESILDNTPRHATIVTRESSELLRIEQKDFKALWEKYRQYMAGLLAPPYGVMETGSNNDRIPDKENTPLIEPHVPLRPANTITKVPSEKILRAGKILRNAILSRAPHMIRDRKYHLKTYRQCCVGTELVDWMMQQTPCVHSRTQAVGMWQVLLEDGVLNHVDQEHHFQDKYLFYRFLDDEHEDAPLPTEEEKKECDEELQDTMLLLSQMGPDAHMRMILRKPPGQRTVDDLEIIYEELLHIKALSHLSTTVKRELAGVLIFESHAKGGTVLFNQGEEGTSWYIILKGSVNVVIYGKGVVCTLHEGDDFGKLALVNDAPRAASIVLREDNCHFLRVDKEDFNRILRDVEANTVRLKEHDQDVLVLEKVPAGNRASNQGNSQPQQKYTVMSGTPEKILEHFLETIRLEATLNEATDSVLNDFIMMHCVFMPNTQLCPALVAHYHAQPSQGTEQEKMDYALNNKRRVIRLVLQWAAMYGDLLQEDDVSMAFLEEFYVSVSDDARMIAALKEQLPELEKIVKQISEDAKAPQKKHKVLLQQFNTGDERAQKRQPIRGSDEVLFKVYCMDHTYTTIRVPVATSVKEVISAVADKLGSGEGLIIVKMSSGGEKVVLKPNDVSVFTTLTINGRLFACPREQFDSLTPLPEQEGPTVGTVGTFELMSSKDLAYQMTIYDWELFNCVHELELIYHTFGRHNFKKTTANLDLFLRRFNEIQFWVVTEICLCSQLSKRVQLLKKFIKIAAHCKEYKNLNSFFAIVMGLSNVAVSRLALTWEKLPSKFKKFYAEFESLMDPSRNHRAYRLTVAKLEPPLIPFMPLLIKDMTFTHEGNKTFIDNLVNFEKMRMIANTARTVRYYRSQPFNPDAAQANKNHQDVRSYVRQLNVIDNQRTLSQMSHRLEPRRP

[13] = target: Rap guanine nucleotide exchange factor 4 (Homo sapiens) (UniProt Q8WZA2); experiment: Confirmatory qHTS for antagonist of cAMP-regulated guanine nucleotide exchange factor 4 (EPAC2) (AID 1645885); further: nearly all actives have a fitted effect of over 25% in size

Measured: Potency

O=C(O)CCCc1ccccc1
inactive: [1] | [2] | [3] | [4] | [5]

CCc1nnc(NS(=O)(=O)c2ccc(N)cc2)s1
inactive: [1] | [6] | [3] | [4]

Cc1ccc(S(=O)(=O)NC(=O)NC2CCCCC2)cc1
inactive: [1] | [6] | [3] | [4]

O=C(O)Cn1c(C(=O)Nc2nc(-c3ccccc3Cl)cs2)cc2ccccc21
inactive: [2] | [3]

CCN[C@H]1CN(CCCOC)S(=O)(=O)c2sc(S(N)(=O)=O)cc21
inactive: [1] | [2] | [3] | [4] | [5]

CC(N)CCCC(C)(C)O (configuration not stated)
inactive: [6] | [2] | [3] | [4]

COc1ccccc1Oc1c(NS(=O)(=O)c2ccc(C(C)(C)C)cc2)nc(-c2ncccn2)nc1OCCO
inactive: [6]

CC(=O)OCC(=O)[C@@]1(O)CC[C@H]2[C@@H]3CCC4=CC(=O)C=C[C@]4(C)[C@@]3(F)[C@@H](O)C[C@@]21C
inactive: [1] | [6] | [2]
active: [4] 0.0211 µM

NS(=O)(=O)c1cc(C2(O)NC(=O)c3ccccc32)ccc1Cl (configuration not stated)
inactive: [1] | [2] | [3] | [4]

NS(=O)(=O)c1cc2c(cc1C(F)(F)F)NCNS2(=O)=O
inactive: [1] | [2] | [3] | [4]

FC(F)(F)C(Cl)Br (configuration not stated)
inactive: [1] | [6] | [2] | [3] | [4]

O=C(O)c1ccc(OCCCOc2ccc(C(=O)O)cc2)cc1
inactive: [1] | [2] | [3] | [4]
active: [6] 12.3 µM

CCOC(=O)OC(C)OC(=O)[C@@H]1N2C(=O)[C@@H](NC(=O)[C@H](N)c3ccccc3)[C@H]2SC1(C)C (some centres not stated)
inactive: [1] | [2] | [3] | [4]

CC(=O)Nc1ccc(OCCOCCOc2ccc(NC(C)=O)cc2)cc1
active: [2] 3.47 µM
inactive: [6] | [3] | [4]

Cc1ccc(C(C)C)c(O)c1
not listed: [5] | [10] | [11] | [12] | [13]
inactive: all other assays above

NC(=O)CCCCC1CCSS1 (configuration not stated)
inactive: [1] | [6] | [2] | [3] | [4]

NC(=O)NC1NC(=O)NC1=O (configuration not stated)
not listed: [4] | [5]
inactive: all other assays above

CC(C)CCOC(=O)c1ccc(N(C)C)cc1
active: [2] 6.92 µM
inactive: [1] | [6] | [3] | [4]

COc1ccccc1OCC(O)CO (configuration not stated)
inactive: [1] | [3] | [4]

— PubChem BioAssay (NCATS)
